Measured values from PubChem BioAssay (NCI).
This is part of a sample that, as a whole, favours compounds with a hit. Of some 83,000 tested, about 20% had one in any assay.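 How to read the values: 0–100, growth inhibition (40 = 60% inhibited); 0, no net growth; -100 to 0, cell death (-40 = 40% of starting cells died; -100 = all dead).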 The source made the active and inactive calls. How the source made its calls: active means growth percent below 10; inactive means the rest.

Each molecule was assayed on HL-60(TB) leukemia (assay: NCI-60 one-dose screen, 48 h (100 = growth as untreated, 0 = no growth, -100 = all killed)). Settings: 10 µM unless noted.

Row | Structure (SMILES) | growth
1 | N#Cc1ncc(-c2ccc(C(F)(F)F)cc2)c(NCc2cc(C(F)(F)F)cc(C(F)(F)F)c2)n1 | -0.911% (active)
2 | CN(C)CCCNC1=C(Cl)C(=O)c2ccccc2C1=O | 45.3% (inactive)
3 | CS(=O)(=O)Nc1ccc(OCc2nnc(-c3ccc(Cl)cc3)o2)c(F)c1 | 115% (inactive)
4 | O=C1NC(=C(Cl)Cl)/C(=N/S(=O)(=O)N2CCCCC2)N1 | -70.3% (active)
5 | COc1ccc2c(c1)C(C)Cc1c(ncnc1-n1cnc3cc(C)ccc31)N2C (stereo not given) | -25.8% (active)
6 | N#Cc1c2c(c(N)[nH]c1=O)C(=O)NC2(O)c1ccccc1 (stereo not given) | 93.8% (inactive)
7 | COc1cc(Cl)cc(-c2nn(-c3cccc(NC(=O)c4ccc(N5CCOCC5)c(C(F)(F)F)c4)c3)cc2-c2ccncc2)c1 | 2.73% (active)
8 | O=C(O)c1ccccc1NCc1ccco1 | 102% (inactive)
9 | CN1CCN(Cc2ccc(NC(=O)c3cncc(C#Cc4ncc5ccccn45)c3)cc2C(F)(F)F)CC1 | -3.92% (active)
10 | CC(=O)c1cc(C(=O)c2ccc3c(c2)Sc2ccccc2N3)c2c(C)cc(C)cn12 | -12.6% (active)
11 | Cn1c2ccc(Cl)cc2c2nn(C(=O)c3ccccc3)c(=O)nc21 | 113% (inactive)
12 | COc1ccc(C(=O)/C=C/c2ccc(OCc3ccccc3)c(OC)c2)cc1OC | 48.8% (inactive)
13 | CN(Cc1ccccc1)c1ccc(SC#N)cc1 | 17.5% (inactive)
14 | CNC(=O)c1cc(Oc2cccc3nc(Nc4ccc(Oc5ccccc5)cc4)ccc23)ccn1 | 87.1% (inactive)
15 | CN(Cc1cnc2nc(N)nc(N)c2n1)c1c(Cl)cc(C(=O)NC(CCC(=O)O)C(=O)O)cc1Cl (stereo not given) | 18.6% (inactive)
16 | COc1cc(NCc2ccccc2O)c2ncccc2c1 | 51% (inactive)
17 | O=C(COc1ccc(/C=C2\Cc3ccc(Cl)cc3C2=O)cc1)Nc1nc2ccccc2s1 | 117% (inactive)
18 | CC(C)C[C@H](NC(=O)Cn1cccc(CNC(=O)c2ccccc2)c1=O)B(O)O | -51.3% (active)
19 | C=C(C)[C@@H]1CC[C@]2(C(=O)NNC(=O)c3cccnc3)CC[C@]3(C)[C@H](CC[C@@H]4[C@@]5(C)CCCNC(C)(C)[C@@H]5CC[C@]43C)[C@@H]12 | 66.9% (inactive)
20 | CCCCC/C=C/C/C=C/CCCCCCCC1=NC(C)(C)CN1C(C)C | 13.7% (inactive)

Row | Structure (SMILES) | growth
21 | CC(=O)O[C@H]1CC[C@@]2(C)C(=CC[C@@H]3[C@@H]2CC[C@]2(C)C(Cl)=C(c4nc5ccc(Cl)cn5c4NC(C)(C)C)C[C@@H]32)C1 | 91.9% (inactive)
22 | Cc1ccc(C)c2c1sc1nc3n[nH]c(N)c3c(=N)n12 | 112% (inactive)
23 | COc1ccc(/C(C)=N/NS(=O)(=O)c2ccc(C)cc2)cc1OC | 97.6% (inactive)
24 | CN1COc2ccc3ccccc3c2C1 | 93.2% (inactive)
25 | Cc1ccc(CNc2c3ccccc3nc3ccccc23)cc1 | 25.5% (inactive)
26 | Cc1ccc(N/N=C(/C(=O)c2ccc(Cl)cc2)c2nc(C)cc(=O)[nH]2)cc1 | 109% (inactive)
27 | Cc1cccc(NC(=O)c2sc3nc4c(cc3c2N)C(=O)CCC4)c1 | 6.14% (active)
28 | COc1ccc(C(=O)N/N=C/c2cc(C(F)(F)F)ccc2Cl)cc1 | 100% (inactive)
29 | COC(=O)c1nc(N)nc(C(=O)OC)c1C(=O)c1cccc2ccccc12 | 107% (inactive)
30 | Nc1c(C(=O)Nc2ccccc2)sc2nc3c(cc12)C(=O)CCC3 | 19.4% (inactive)
31 | Cc1ccc(Cc2cnc(NC(=O)/C=C/c3ccc(C)o3)s2)cc1 | -33% (active)
32 | COc1cc2nc(-c3ccc(Cl)cc3)cc(OCCCN3CCOCC3)c2cc1OC | 27% (inactive)
33 | NC(=O)c1cc(I)ccc1NC(=O)/C=C/c1ccccc1 | 0.952% (active)
34 | CN(C)c1ccc(/C=C/c2cc[n+](C)c(/C=C/c3ccc(N(C)C)cc3)c2)cc1 | -56.3% (active)
35 | c1ccc(-c2nc3sc(-c4ccccc4)cn3n2)cc1 | 78.8% (inactive)
36 | CCNc1cc2c(cc1Br)-c1ccccc1C2=O | 110% (inactive)
37 | O=c1[nH]c(CN2CCN(c3ccccc3F)CC2)nc2sc3c(c12)CCC3 | 116% (inactive)
38 | O=CN1N=C(c2cccc(Nc3ccnc4cc(Cl)ccc34)c2)CC1c1ccccc1 (stereo not given) | -1.22% (active)
39 | COc1ccc(N=Nc2cc(OC)c(OC)c(OC)c2)cc1 | 42.4% (inactive)
40 | ON=C(C1CCCCC1)C1CCCCC1 | 96.7% (inactive)
